Compound activity: PubChem, Broad Institute
Only a selection was taken, and hits are over-represented in it overall.
PRC2 inh: blocks human EZH2/PRC2 H3K27 methylation. DELFIA TRF, 1 h. inhibition, % at 12.5 µM. Q15910. 0.35% of 57,000 active. AID 651548;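 active means mean inhibition of replicates at least 50% and every single replicate also reaching 50%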;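 further: dimethyl H3K27 on biotinylated H3 21-44 peptide detected by antibody; plate controls were median neutral control wells for no effect and median positive control wells for full effect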
Target sequence (Q15910 whole entry, looked up): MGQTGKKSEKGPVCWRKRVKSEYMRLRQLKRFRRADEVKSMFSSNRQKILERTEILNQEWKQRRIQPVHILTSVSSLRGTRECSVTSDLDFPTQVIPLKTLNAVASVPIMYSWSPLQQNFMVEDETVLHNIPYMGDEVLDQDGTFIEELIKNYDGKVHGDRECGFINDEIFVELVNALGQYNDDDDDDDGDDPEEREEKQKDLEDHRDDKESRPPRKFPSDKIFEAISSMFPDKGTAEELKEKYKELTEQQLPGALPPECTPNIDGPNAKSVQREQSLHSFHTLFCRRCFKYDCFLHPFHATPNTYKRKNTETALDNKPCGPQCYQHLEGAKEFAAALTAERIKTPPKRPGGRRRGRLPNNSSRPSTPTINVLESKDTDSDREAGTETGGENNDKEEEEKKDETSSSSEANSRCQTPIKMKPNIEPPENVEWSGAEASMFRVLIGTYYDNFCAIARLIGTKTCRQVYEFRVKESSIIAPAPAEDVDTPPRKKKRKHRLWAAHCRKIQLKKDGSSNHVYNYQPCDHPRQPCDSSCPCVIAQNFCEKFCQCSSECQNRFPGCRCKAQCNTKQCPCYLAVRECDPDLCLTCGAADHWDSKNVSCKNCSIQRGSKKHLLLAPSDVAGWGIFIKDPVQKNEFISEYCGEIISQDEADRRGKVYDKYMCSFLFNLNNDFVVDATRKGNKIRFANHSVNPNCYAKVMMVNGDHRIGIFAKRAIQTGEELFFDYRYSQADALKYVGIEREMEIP
* = called active by the depositor.

SMILES | PRC2 inh
COc1c(O[C@@H]2O[C@H](C(=O)O)[C@@H](O)[C@H](O)[C@H]2O)cc2oc(-c3ccc(O)cc3)cc(=O)c2c1O | 48
O=C(COc1ccc(C(=O)Nc2ccccc2Cl)cc1)Nc1cccc(C(F)(F)F)c1 | 8
O=C(/C=C/c1ccc(O)c(O)c1)OCCc1ccccc1 | 15
Nc1nnc(SCC(=O)Nc2ccc(I)cc2)s1 | 3
Nc1cc(N)nc(SCC(=O)N2CCN(c3ccc(Cl)cc3)CC2)n1 | -7
Cc1ccc(-c2nnc3c4ccccc4c(C)nn23)cc1S(=O)(=O)NC1CCCCC1 | -5
C=CCNC(=O)[C@H]1[C@@H]2C(=O)O[C@@H](c3ccccc3)[C@@H](c3ccccc3)N2[C@@H](c2ccccc2OCCO)[C@]12C(=O)Nc1ccc(C#CC3(O)CCCCCC3)cc12 | -27
O=C(CC1(O)C(=O)N(Cc2ccc(Cl)cc2)c2ccc(Cl)cc21)c1ccccn1 (stereo unspecified) | -8
O=c1c2c3c(sc2nc2c4ccccc4c(NCCOCCO)nn12)CCCC3 | -4
Cc1ccsc1/C=N/NC(=O)CCCCCC(=O)Nc1ccccc1O | 11
COc1ccc(-c2nc(SCC(=O)Nc3ccc(Cl)cc3)[nH]c(=O)c2C#N)cc1 | 29
Cc1cc(C)nc(SCC(O)COc2ccc(Cl)cc2)n1 (stereo unspecified) | 4
O=C(NCCCN1CCOCC1)c1cc2cc([N+](=O)[O-])ccc2oc1=O | -12
Cc1nc(-c2ccccc2)sc1C(=O)C1C(=O)C(=O)N(CCN2CCOCC2)C1c1ccccc1F (stereo unspecified) | -3
O=C(c1cnc2ccccn12)C(F)(F)SCc1c(Cl)cccc1Cl | 59*
O=C1O[C@H](c2ccccc2)[C@H](c2ccccc2)N2[C@H]1[C@@H](C(=O)N1CCCCCCC1)[C@]1(C(=O)Nc3ccc(C#CC4(O)CCCCCC4)cc31)[C@H]2c1ccc(OCCO)cc1 | -20
COc1cc(NC(=O)COc2ccc(C(C)C)cc2)ccc1-c1cc2ccccc2oc1=O | 2
CCCCC/C=C\C/C=C\C/C=C\C/C=C\CCCCCC(=O)O | 12
O=C(CSc1n[nH]c(-c2ccc(Cl)cc2Cl)n1)Nc1ccccc1F | -5
COC(=O)c1ccc(NC(=O)CCC(=O)c2ccc(OC)cc2)cc1 | -1
C/C=C1/[C@H](O[C@@H]2O[C@H](CO)[C@@H](O)[C@H](O)[C@H]2O)OC=C(C(=O)OC)[C@H]1CC(=O)OCC(C)[C@@H]1C[C@H]2OC(=O)C3=CO[C@@H](O[C@@H]4O[C@H](CO)[C@@H](O)[C@H](O)[C@H]4O)/C(=C/C)[C@@H]3CC(=O)OC[C@@H]1[C@H]2C (stereo partly specified) | -5
O=c1cc(O)cc(/C=C/c2ccc(O)c(O)c2)o1 | 87*
O=C(CSc1nnc(-c2ccco2)o1)c1ccc(Oc2ccccc2)cc1 | 34
Cc1ccc(/C=C/c2ccc(=O)n(Cc3ccccc3Cl)n2)cc1 | 70*
OC(CSc1cccc2cccnc12)Cn1c2ccccc2c2ccccc21 (stereo unspecified) | 15
SMILES | PRC2 inh
Cc1cc(Cl)c(S(=O)(=O)Nc2cccc(C(F)(F)F)c2)cc1OCC(N)=O | 2
C[C@H](CO)N1C[C@H](C)[C@@H](CN(C)Cc2ccccc2)Oc2cc(/C=C/c3ccccc3)ccc2S1(=O)=O | -1
CCOc1ccccc1NC(=O)C(C)Oc1ccc(OC)cc1 (stereo unspecified) | 10
NC(=O)CN(c1ccccc1)S(=O)(=O)c1ccc(F)cc1 | -3
C[C@H](CO)N1C[C@H](C)[C@H](CN(C)Cc2cccc(F)c2)Oc2cc(-c3ccccc3)ccc2S1(=O)=O | 38
COc1ccccc1N(CC(=O)Nc1c(C)cc(C)cc1C)S(C)(=O)=O | -9
CCOc1ccc2nc(NS(=O)(=O)c3ccc(C)c([N+](=O)[O-])c3)sc2c1 | 51*
C[C@H]1CN([C@@H](C)CO)C(=O)c2cc(C#Cc3ccccc3)cnc2O[C@@H]1CN(C)CC1CCOCC1 | -12
CCOc1ccc2nc(NCc3cc(OC)c(OC)cc3OC)sc2c1 | -13
CC1CCC2(C)C(CC(O)C(O)C2(O)CO)C1(C)CCc1ccoc1 (stereo unspecified) | -9
COc1ccc(Cl)cc1NC1=NC2CS(=O)(=O)CC2S1 (stereo unspecified) | 11
COC(=O)CCCCCCC(=O)N/N=C/c1cccc(Oc2ccccc2)c1 | 56*
COc1ccc(/C=N/NC(=O)CCCCCCC(=O)NO)cc1OC | -16
CCN(CC)c1ccc(/C=N/NC(=O)c2ccc(C(=O)NO)cc2)c(O)c1 | -1
CNC(=O)c1cc(Oc2ccc(NC(=O)Nc3ccc(Cl)c(C(F)(F)F)c3)cc2)ccn1 | 57*
O=C(O)c1c(Sc2ccccc2)c2cc(Cl)ccc2n1Cc1ccc(Cl)cc1 | 64*
NC(=O)c1ccc2nc3ccsc3c(=O)n2c1 | 8
COc1ccccc1N1C(=O)C2C(c3ccc(F)cc3)NC(Cc3ccccc3)(C(=O)O)C2C1=O (stereo unspecified) | 2
Cc1cc(Oc2ccccc2)nc(SCCOc2ccccc2)n1 | 52*
CC(C)(C)C1CCc2c(sc(NC(=O)CSc3n[nH]c(-c4ccncc4)n3)c2C#N)C1 (stereo unspecified) | 42
COc1cc(C[C@H]2CO[C@H](c3ccc(O[C@@H]4O[C@H](CO)[C@@H](O)[C@H](O)[C@H]4O)c(OC)c3)[C@H]2CO)ccc1O | 100*
C[C@@H]1O[C@@H](O[C@H]2[C@@H]3C=CO[C@@H](O[C@@H]4O[C@H](CO)[C@@H](O)[C@H](O)[C@H]4O)[C@@H]3[C@@]3(CO)O[C@@H]23)[C@H](OC(=O)/C=C/c2ccc(O)c(O)c2)[C@H](O)[C@H]1O | 18
COc1cc([N+](=O)[O-])ccc1NC(=S)Nc1nn(Cc2ccc(Cl)cc2Cl)cc1Cl | -4
COC(=O)c1ccccc1NC(=O)Cn1c(C)ccc1C | -8
COc1c(OC2OC(CO)C(O)C(O)C2O)ccc(O)c1C(=O)OCc1ccccc1O[C@@H]1O[C@H](CO)[C@@H](O)[C@H](O)[C@H]1O (stereo partly specified) | 18
O=C(CSc1nc2ccccc2c(=O)[nH]1)Nc1ccc(F)c(Cl)c1 | 31
